According to the supplement of paper PMC11634586:
Where a name gives a salt, the structure may show the parent alone. Unmarked numbers belong to inactive results.

test system: NCI-H1688; test: inhibition of cell viability relative to untreated control (fraction); higher = stronger growth inhibition, active = 0.5 or more; conditions: 30 µM; 24 h
Summary of the method: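 After seeding at 3 × 10^3 cells/well in 96-well plates and a 24 h wait, NCI-H1688 small cell lung cancer cells received a natural compound library (TargetMol) at 30 µM for 24 h, kept at 37°C with 5% CO2. Triplicate readings of Cell Counting Kit-8 absorbance at 450 nm measured viability. Each value is the inhibition of cell viability as a fraction, derived from viability normalised to untreated cells.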

For `O=c1c(-c2ccc(O)cc2)coc2cc(O)cc(O)c12` [Genistein], the “inhibition of cell viability” value was 0.7 (active).
In the case of `COC(=O)Nc1nc2cc(C(=O)c3cccs3)ccc2[nH]1` [Nocodazole], the “inhibition of cell viability” value is reported as 0.75 (active).
With `CO[C@H]1C[C@H](O[C@H]2[C@H](C)O[C@@H](O[C@@H]3/C(C)=C/C[C@@H]4C[C@@H](C[C@]5(C=C[C@H](C)[C@@H](C6CCCCC6)O5)O4)OC(=O)[C@@H]4C=C(C)[C@@H](O)[C@H]5OC/C(=C\C=C\[C@@H]3C)[C@]54O)C[C@@H]2OC)O[C@@H](C)[C@@H]1O` [Doramectin] the “inhibition of cell viability” value was 0.993 (active).
With `COC(=O)[C@H]1[C@H]2C[C@@H]3c4[nH]c5cc(OC)ccc5c4CCN3C[C@H]2C[C@@H](OC(=O)c2cc(OC)c(OC)c(OC)c2)[C@@H]1OC` [Reserpine] the “inhibition of cell viability” value was 0.981 (active).
With `CC[C@@]1(O)C(=O)OCc2c1cc1n(c2=O)Cc2cc3cc(O)ccc3nc2-1` [Hydroxy Camptothecine] the “inhibition of cell viability” value was 0.97 (active).
`CC[C@@]1(O)C(=O)OCc2c1cc1n(c2=O)Cc2cc3cc(O)ccc3nc2-1` [10-Hydroxycamptothecin] was tested, and the “inhibition of cell viability” value was 0.98 (active).

In order of falling “inhibition of cell viability” value:
1. C[C@@H]1O[C@@H](Oc2c(-c3ccc(O)c(O)c3)oc3cc(O)cc(O)c3c2=O)[C@H](O)[C@H](O)[C@H]1O [Quercitrin]  0.325
2. CC1(C)CC[C@]2(C)CC[C@]3(C)C(=CC[C@@H]4[C@@]5(C)CC[C@@H](O)[C@](C)(C(=O)O)[C@@H]5CC[C@]43C)[C@@H]2C1  0.314
3. CCc1c2c(nc3ccc(OC(=O)N4CCC(N5CCCCC5)CC4)cc13)-c1cc3c(c(=O)n1C2)COC(=O)[C@]3(O)CC [Irinotecan hydrochloride trihydrate]  0.311
4. O=c1oc2ccccc2c(O)c1Cc1c(O)c2ccccc2oc1=O [Dicumarol]  0.308
5. CN(C)[C@@H]1C(O)=C(C(N)=O)C(=O)[C@@]2(O)C(O)=C3C(=O)c4c(O)cccc4[C@@](C)(O)[C@H]3C[C@@H]12 [Tetracycline hydrochloride]  0.293
6. C=C(C)[C@@H]1CC[C@]2(C)CC[C@]3(C)[C@H](CC[C@@H]4[C@@]5(C)CC[C@H](O)C(C)(C)[C@@H]5CC[C@]43C)[C@@H]12 [Lupeol]  0.287
7. CN(N=O)C(=O)N[C@@H](C=O)[C@@H](O)[C@H](O)[C@H](O)CO [Streptozocin]  0.214
8. Cc1ncc(CO)c(CO)c1O [Pyridoxine hydrochloride]  0.171
9. C=C[C@H]1CN2CC[C@H]1C[C@H]2[C@H](O)c1ccnc2ccc(OC)cc12 [Quinine]  0.162
10. O=c1c(-c2ccc(O)cc2)coc2c([C@@H]3O[C@H](CO)[C@@H](O)[C@H](O)[C@H]3O)c(O)ccc12 [Puerarin (Kakonein)]  0.109
11. C=C1C[C@]23C[C@@]1(O)CC[C@H]2[C@@]12C=C[C@H](O)[C@@](C)(C(=O)O1)[C@H]2[C@@H]3C(=O)O [Gibberellic acid]  0.0962
12. O=C(/C=C/c1ccc(O)c2oc(-c3ccc(O)c(O)c3)cc12)O[C@H](Cc1ccc(O)c(O)c1)C(=O)O [Salvianolic Acid C]  0.0822
13. C=C1CC23CCC4C(C)(C(=O)OC5OC(CO)C(O)C(O)C5O)CCCC4(C)C2CCC1(OC1OC(CO)C(O)C(OC2OC(CO)C(O)C(O)C2O)C1OC1OC(C)C(O)C(O)C1O)C3 (stereo not drawn) [Dulcoside B]  0.0729
14. N[C@H]1C(O)O[C@H](CO)[C@@H](O)[C@@H]1O (stereo partly drawn) [Glucosamine hydrochloride]  0.0567
15. O=c1c(O)c(-c2ccc(O)c(O)c2)oc2cc(O)ccc12 [Fisetin]  0.0255
16. CC1CCC(C(C)C)C(O)C1 (racemic) [DL-Menthol]  0.0236
17. O=c1c(O)c(-c2cc(O)c(O)c(O)c2)oc2cc(O)cc(O)c12 [Myricetin]  0.0201
18. OC[C@@H](O)[C@H](O)[C@@H](O)CO [Xylitol]  0.015
19. O=C(O)c1ccc(O)c(O)c1 [Protocatechuic acid]  0.00558
20. Cc1c(C(=O)NCCO)[n+]([O-])c2ccccc2[n+]1[O-] [Olaquindox]  0.00372
21. O=c1[nH]cnc2c1ncn2[C@H]1C[C@H](O)[C@@H](CO)O1 [2'-Deoxyinosine]  -0.00407
22. Nc1ncnc2c1ncn2[C@@H]1O[C@H](COP(=O)(O)O)[C@@H](O)[C@H]1O [Adenosine 5'-monophosphate]  -0.0048
23. COc1cc(-c2oc3cc(O)cc(O)c3c(=O)c2O)ccc1O [Isorhamnetin]  -0.0139
24. CC(=O)O[C@H]1C[C@@]2(C)[C@@H](C[C@@H](O)[C@H]3[C@@]4(C)CC[C@@H](O)[C@@H](C)[C@@H]4CC[C@@]32C)/C1=C(\CCC=C(C)C)C(=O)O [Fusidine]  -0.0194
25. CC1(C)CCC[C@](C)([C@H]2CC[C@]3(C)[C@@H]2[C@H](O)C[C@@H]2[C@@]4(C)CC[C@H](O)C(C)(C)[C@@H]4CC[C@]23C)O1 [Panaxadiol]  -0.0255
26. C[C@@H]1O[C@@H](O[C@H]2[C@H](Oc3cc(O)c(C(=O)CCc4ccc(O)cc4)c(O)c3)O[C@H](CO)[C@@H](O)[C@@H]2O)[C@H](O)[C@H](O)[C@H]1O [Naringin dihydrochalcone]  -0.031
27. CC(=O)Oc1c(C)c(C)c2c(c1C)CCC(C)(CCC[C@H](C)CCC[C@H](C)CCCC(C)C)O2 (stereo partly drawn) [Vitamin E Acetate]  -0.0362
28. O=C(O)CCCC[C@@H]1SC[C@@H]2NC(=O)N[C@@H]21 [D-Biotin]  -0.0414
29. O=P(O)(O)O[C@H]1[C@H](OP(=O)(O)O)[C@@H](OP(=O)(O)O)[C@H](OP(=O)(O)O)[C@@H](OP(=O)(O)O)[C@H]1OP(=O)(O)O [Phytic acid]  -0.0495
30. Cc1nc(C)c(C)nc1C [Ligustrazine hydrochloride]  -0.157
31. CCCCCC1C(=O)CCC1CC(=O)OC (stereo not drawn) [Methyl Dihydrojasmonate;Hedione]  -0.235
32. Cc1cc(O)cc(O)c1C(=O)O [Orsellinic acid]  -0.313
